From PubChem BioAssay AID1460 (National Center for Advancing Translational Sciences (NCATS), 2008)
In all, about 270,000 compounds went through this assay and about 5,800 (2.1%) were called active. Not shown: some 16% with an inconclusive outcome. The sample as a whole holds a higher share of actives than the screen did. A number with no mark means an inactive call. Calls come from the whole dose curve; as a rule, active = well fitted inhibition curve with a large enough effect; inconclusive = small, poorly fitted or top-dose-only effect; inactive = flat fitted curve, though single readings scatter.

Biological target: Microtubule-associated protein tau (Homo sapiens) (UniProt P10636)
Sequence (P10636 561-689 P618L limits assumed): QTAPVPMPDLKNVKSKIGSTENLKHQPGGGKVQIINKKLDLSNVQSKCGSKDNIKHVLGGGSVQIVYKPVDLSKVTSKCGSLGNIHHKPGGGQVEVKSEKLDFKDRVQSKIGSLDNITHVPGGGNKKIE
Experiment: qHTS for Inhibitors of Tau Fibril Formation, Thioflavin T Binding; note: nearly all actives have a fitted effect of over 55% in size
Settings: recombinant tau K18 P301L (four-repeat tau fragment), heparin-induced fibrillization, ThT fluorescence; series mostly up to 57.4 µM; activity, negative = inhibition: at the top concentration
Excerpt: NIH Molecular Libraries Probe Production Network [MLPCN]
NIH Chemical Genomics Center [NCGC]
Assay Provider: Carlo Ballatore, University of Pennsylvania
The microtubule-associated protein tau is an abundant protein in the axons of neurons that stabilizes microtubules. With its ability to modulate microtubule dynamics, tau contributes directly or indirectly, to key structural and regulatory cellular functions. Particularly important is the influence tau exerts on axonal transport, which allows signaling molecules, trophic factors and other essential cellular constituents to travel along the axons. Under pathological conditions, tau becomes sequestered into insoluble aggregates called neurofibrillary tangles. This phenomenon is believed to have pathological consequences by promoting axonal transport deficits that ultimately lead to synaptic dysfunction and neuronal loss. To identify inhibitors of tau aggregation, a heparin-induced tau fibril formation assay was used that employed a recombinantly expressed fragment of tau, K18 (Q242-E372), bearing a P301L mutation (Gustke et al. 1994; Hong et al. 1998). This assay monitors tau fibrillization by Thioflavin T (ThT) fluorescence.
Gustke, N., B. Trinczek, et al. (1994). "Domains of tau protein and interactions with microtubules." Biochemistry 33(32): 9511-22.
Hong, M., V. Zhukareva, et al. (1998).
Li, W. and V. M. Lee (2006).
von Bergen, M., S. Barghorn, et al. (2001). "Mutations of tau protein in frontotemporal dementia promote aggregation of paired helical filaments by enhancing local beta-structure." J Biol Chem 276(51): 48165-74.
NCGC Assay Protocol Summary:
For screening, 2 uL/well human K18 P301L (15 uM unlabeled and 0.24 uM Alexa 594-labeled tau, final concentrations) in reagent buffer (100 mM sodium acetate pH 7) was dispensed into black solid 1536-well plates (Grenier) using a solenoid-based dispenser. Following transfer of 23 nL compound or DMSO vehicle by a pin tool, 2 uL/well heparin (20 uM final concentration) in reagent buffer was added and the plate centrifuged 15 s at 1000 RPM. Plates were incubated 6 hr at 37 C and then 1 uL/well ThT (30 uM final concentration) was added. After a 1 hr ambient incubation, the plates were read by an Envision (Perkin Elmer) to monitor ThT fluorescence (450/8 nm excitation and 510/23 nm emission).
Keywords: NIH Roadmap, MLPCN, MLI, MLSMR, NCGC, qHTS, tau, tauopathies, Alzheimer's disease, fibril, neurodegeneration, aggregation
% is set by controls: 0 for no effect and ±100 for the full control effect; potency is the fitted concentration of half-maximal effect.

Structure (SMILES)	Potency	activity, negative = inhibition [%]
Cc1ccc2c(c1)N(CC(=O)NCCCN1CCCCC1)C(=O)c1cccnc1O2	–	5.5
COC/C=C/C1=CC2=CC(=O)C(C)(OC(=O)CCC(=O)OC)C(=O)C2=CO1 (stereo not given)	15.8 µM (active)	–
COc1ccc(S(=O)(=O)NCC(c2ccc(N(C)C)cc2)N2CCCC2)cc1 (stereo not given)	–	6.51
O=S(=O)(Nc1ccc2nc(-c3cccc(Cl)c3)oc2c1)c1ccccc1	–	10
COc1cccc(N2CCN(S(=O)(=O)c3ccc4c(c3)CCCN4C(C)=O)CC2)c1	–	-2.31
Cc1ccc(/C=N/NC(=O)CSc2ccccn2)o1	–	-22
COc1ccc(-c2csc(Nc3ccc(O)cc3)n2)cc1	7.94 µM (active)	–
O=S(=O)(NCCS(=O)(=O)N1CCN(c2ccccc2)CC1)c1ccc(Cl)cc1	–	-4.85
Cc1ccc(C(=O)N/C(=C\c2ccco2)C(=O)N2CCSCC2)cc1C	–	-2.66
OCCC1CN(Cc2cccc(OC3CCCC3)c2)CCN1Cc1ccsc1 (stereo not given)	–	-12.6
Cc1ccccc1OCCSc1nc2ccc(NC(=O)c3ccco3)cc2s1	–	8.23
COc1cc(Br)cc(/C=N/c2ncn[nH]2)c1O	14.1 µM (active)	–
COc1ccc(N2CCN(c3ccc([N+](=O)[O-])nc3)CC2)cc1	1.41 µM (active)	–
COc1ccc2nc(NC(=O)c3ccc(Br)s3)sc2c1	–	-9.29
CC(=O)Oc1cccc(N2C(=O)CC(Nc3ccc(N4CCOCC4)cc3)C2=O)c1 (stereo not given)	15.8 µM (active)	–
Cc1cc(Nc2ccccc2)nc(N)n1	–	0.943
COc1ccc(-n2c(=O)c3sc4ccccc4c3n(CC(=O)Nc3cccc(C)c3)c2=O)cc1	–	-3.04
O=S(=O)(NCCc1nnc2ccc(SCc3ccc(Cl)cc3Cl)nn12)c1ccccc1	–	-9.95
Cc1ccc(-n2c(C)cc(/C=N/Nc3ccc([N+](=O)[O-])cn3)c2C)c(C)c1	3.98 µM (active)	–
O=C(CN1C(=O)COc2ccc(S(=O)(=O)N3CCCCCC3)cc21)N1CCN(c2cccc(C(F)(F)F)c2)CC1	–	-6.43
COc1ccc(OC)c(NC(=O)CSC2=Nc3ccccc3C3=NC(CC(=O)NCc4ccc(F)cc4)C(=O)N23)c1 (stereo not given)	–	-12.4
CCC(C)(C)NC(=O)C1c2ccccc2Oc2ccccc21	–	-0.856
O=C(Nc1cc(S(=O)(=O)N2CCOCC2)ccc1Cl)c1cc(=O)c2ccccc2o1	–	1.79
O=C(Nc1ccccc1Cl)c1ccc2nsnc2c1	–	-5.65
Oc1ccc(N=Cc2c(O)ccc3ccccc23)cc1	12.6 µM (active)	–

Structure (SMILES)	Potency	activity, negative = inhibition [%]
CCCCC(C(=O)OCC(=O)c1ccc(OC)cc1)N1C(=O)c2ccccc2C1=O (stereo not given)	–	-3.63
Cc1ccc(NC(=O)c2cc3cc(C)ccc3n2C)cc1	–	-1.89
CCOC(=O)c1c(-c2ccccc2)csc1NC(=S)NC(=O)c1ccccc1	–	-20
CCCCN(CC)CCCNC(=O)c1nn(C)c2c1CSc1ccccc1-2	–	-0.916
CCOc1ccc(NC(=O)c2cc(S(=O)(=O)N3CCCC3)c[nH]2)cc1	–	-8.62
COc1ccc2c(Sc3ccc(C)cc3)c(C(=O)NC(C)c3ccccc3)[nH]c2c1 (stereo not given)	–	2.48
COc1ccccc1N1CCN(c2ccc(=O)n(CC(=O)NCc3ccc(OC(C)C)cc3)n2)CC1	–	-18.5
CCN(CC)c1ccc(NC(=O)CN2CCN(CC(=O)Nc3ccc(Cl)cc3)CC2)cc1	–	-12.7
Oc1ccccc1/C=N/n1c(-c2cccs2)n[nH]c1=S	–	-17.5
COc1ccc(S(=O)(=O)NCc2cccn2Cc2cccc(C)c2)cc1	–	10.6
CCCN(C(=O)Cn1ncc2c([nH]c3ccc(C)cc32)c1=O)c1ccccc1C	–	-8.01
CCOc1ccccc1/C=c1\sc2nc(-c3ccco3)nn2c1=O	22.4 µM (active)	–
CCN(CC)C(=O)CSc1nc2cc3c(cc2c(=O)n1CCCC(=O)NCc1ccc2c(c1)OCO2)OCO3	–	-2.2
O=C(c1ccccc1)c1ccc(OCC(O)CN2CCCC2)cc1 (stereo not given)	–	-0.223
Cc1oc2cc([N+](=O)[O-])c(O)c([N+](=O)[O-])c2c1C(=O)c1ccc(Br)cc1	10 µM (active)	–
CN(C)c1ccc(/C=N/Nc2cc(N3CCOCC3)nc(N3CCOCC3)n2)cc1	7.94 µM (active)	–
CCc1ccccc1NC(=O)c1ccc(F)c(S(=O)(=O)NC2CCCCCC2)c1	–	7.47
O=C(CCCN1C(=O)/C(=C\c2ccccc2)SC1=S)Nc1ccccc1O	–	-12.1
COc1cccc(NC(=O)CSC2=Nc3ccccc3C3=NC(CC(=O)NC4CCCCC4)C(=O)N23)c1 (stereo not given)	–	-7.37
Cc1ccc(-c2nc(C)sc2CC(=O)O)cc1	–	4.18
O=C(NNc1ccccn1)c1ccc(Cl)nc1	–	-1.76
COc1ccccc1OCCNC(=O)c1cc([N+](=O)[O-])cc([N+](=O)[O-])c1	–	1.4
Cc1ccc(NC(=O)Nc2ccccc2)c(Br)c1	–	0.764
CC(=O)c1cc(-c2ccccc2)[nH]c1N1CCCC1	14.1 µM (active)	–
C[N+](C)(CCCCCC[N+](C)(C)CCCN1C(=O)c2cccc3cccc(c23)C1=O)CCCN1C(=O)c2cccc3cccc(c23)C1=O	–	3.91
